Sampled rows, rich in hits. Any-hit rate of the full collection: about 3.6%.
mHTT CaM bind: mHTT-calmodulin interaction abrogation; P42858; AlphaScreen His-mHTT/GST-CaM binding, luminescence; inhibition, % at 15 µM; actives 3.6% (n = 190,000);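 further: 0% = both proteins with DMSO and 100% = one protein alone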
Target sequence (P42858 whole entry, looked up, stated change not applied): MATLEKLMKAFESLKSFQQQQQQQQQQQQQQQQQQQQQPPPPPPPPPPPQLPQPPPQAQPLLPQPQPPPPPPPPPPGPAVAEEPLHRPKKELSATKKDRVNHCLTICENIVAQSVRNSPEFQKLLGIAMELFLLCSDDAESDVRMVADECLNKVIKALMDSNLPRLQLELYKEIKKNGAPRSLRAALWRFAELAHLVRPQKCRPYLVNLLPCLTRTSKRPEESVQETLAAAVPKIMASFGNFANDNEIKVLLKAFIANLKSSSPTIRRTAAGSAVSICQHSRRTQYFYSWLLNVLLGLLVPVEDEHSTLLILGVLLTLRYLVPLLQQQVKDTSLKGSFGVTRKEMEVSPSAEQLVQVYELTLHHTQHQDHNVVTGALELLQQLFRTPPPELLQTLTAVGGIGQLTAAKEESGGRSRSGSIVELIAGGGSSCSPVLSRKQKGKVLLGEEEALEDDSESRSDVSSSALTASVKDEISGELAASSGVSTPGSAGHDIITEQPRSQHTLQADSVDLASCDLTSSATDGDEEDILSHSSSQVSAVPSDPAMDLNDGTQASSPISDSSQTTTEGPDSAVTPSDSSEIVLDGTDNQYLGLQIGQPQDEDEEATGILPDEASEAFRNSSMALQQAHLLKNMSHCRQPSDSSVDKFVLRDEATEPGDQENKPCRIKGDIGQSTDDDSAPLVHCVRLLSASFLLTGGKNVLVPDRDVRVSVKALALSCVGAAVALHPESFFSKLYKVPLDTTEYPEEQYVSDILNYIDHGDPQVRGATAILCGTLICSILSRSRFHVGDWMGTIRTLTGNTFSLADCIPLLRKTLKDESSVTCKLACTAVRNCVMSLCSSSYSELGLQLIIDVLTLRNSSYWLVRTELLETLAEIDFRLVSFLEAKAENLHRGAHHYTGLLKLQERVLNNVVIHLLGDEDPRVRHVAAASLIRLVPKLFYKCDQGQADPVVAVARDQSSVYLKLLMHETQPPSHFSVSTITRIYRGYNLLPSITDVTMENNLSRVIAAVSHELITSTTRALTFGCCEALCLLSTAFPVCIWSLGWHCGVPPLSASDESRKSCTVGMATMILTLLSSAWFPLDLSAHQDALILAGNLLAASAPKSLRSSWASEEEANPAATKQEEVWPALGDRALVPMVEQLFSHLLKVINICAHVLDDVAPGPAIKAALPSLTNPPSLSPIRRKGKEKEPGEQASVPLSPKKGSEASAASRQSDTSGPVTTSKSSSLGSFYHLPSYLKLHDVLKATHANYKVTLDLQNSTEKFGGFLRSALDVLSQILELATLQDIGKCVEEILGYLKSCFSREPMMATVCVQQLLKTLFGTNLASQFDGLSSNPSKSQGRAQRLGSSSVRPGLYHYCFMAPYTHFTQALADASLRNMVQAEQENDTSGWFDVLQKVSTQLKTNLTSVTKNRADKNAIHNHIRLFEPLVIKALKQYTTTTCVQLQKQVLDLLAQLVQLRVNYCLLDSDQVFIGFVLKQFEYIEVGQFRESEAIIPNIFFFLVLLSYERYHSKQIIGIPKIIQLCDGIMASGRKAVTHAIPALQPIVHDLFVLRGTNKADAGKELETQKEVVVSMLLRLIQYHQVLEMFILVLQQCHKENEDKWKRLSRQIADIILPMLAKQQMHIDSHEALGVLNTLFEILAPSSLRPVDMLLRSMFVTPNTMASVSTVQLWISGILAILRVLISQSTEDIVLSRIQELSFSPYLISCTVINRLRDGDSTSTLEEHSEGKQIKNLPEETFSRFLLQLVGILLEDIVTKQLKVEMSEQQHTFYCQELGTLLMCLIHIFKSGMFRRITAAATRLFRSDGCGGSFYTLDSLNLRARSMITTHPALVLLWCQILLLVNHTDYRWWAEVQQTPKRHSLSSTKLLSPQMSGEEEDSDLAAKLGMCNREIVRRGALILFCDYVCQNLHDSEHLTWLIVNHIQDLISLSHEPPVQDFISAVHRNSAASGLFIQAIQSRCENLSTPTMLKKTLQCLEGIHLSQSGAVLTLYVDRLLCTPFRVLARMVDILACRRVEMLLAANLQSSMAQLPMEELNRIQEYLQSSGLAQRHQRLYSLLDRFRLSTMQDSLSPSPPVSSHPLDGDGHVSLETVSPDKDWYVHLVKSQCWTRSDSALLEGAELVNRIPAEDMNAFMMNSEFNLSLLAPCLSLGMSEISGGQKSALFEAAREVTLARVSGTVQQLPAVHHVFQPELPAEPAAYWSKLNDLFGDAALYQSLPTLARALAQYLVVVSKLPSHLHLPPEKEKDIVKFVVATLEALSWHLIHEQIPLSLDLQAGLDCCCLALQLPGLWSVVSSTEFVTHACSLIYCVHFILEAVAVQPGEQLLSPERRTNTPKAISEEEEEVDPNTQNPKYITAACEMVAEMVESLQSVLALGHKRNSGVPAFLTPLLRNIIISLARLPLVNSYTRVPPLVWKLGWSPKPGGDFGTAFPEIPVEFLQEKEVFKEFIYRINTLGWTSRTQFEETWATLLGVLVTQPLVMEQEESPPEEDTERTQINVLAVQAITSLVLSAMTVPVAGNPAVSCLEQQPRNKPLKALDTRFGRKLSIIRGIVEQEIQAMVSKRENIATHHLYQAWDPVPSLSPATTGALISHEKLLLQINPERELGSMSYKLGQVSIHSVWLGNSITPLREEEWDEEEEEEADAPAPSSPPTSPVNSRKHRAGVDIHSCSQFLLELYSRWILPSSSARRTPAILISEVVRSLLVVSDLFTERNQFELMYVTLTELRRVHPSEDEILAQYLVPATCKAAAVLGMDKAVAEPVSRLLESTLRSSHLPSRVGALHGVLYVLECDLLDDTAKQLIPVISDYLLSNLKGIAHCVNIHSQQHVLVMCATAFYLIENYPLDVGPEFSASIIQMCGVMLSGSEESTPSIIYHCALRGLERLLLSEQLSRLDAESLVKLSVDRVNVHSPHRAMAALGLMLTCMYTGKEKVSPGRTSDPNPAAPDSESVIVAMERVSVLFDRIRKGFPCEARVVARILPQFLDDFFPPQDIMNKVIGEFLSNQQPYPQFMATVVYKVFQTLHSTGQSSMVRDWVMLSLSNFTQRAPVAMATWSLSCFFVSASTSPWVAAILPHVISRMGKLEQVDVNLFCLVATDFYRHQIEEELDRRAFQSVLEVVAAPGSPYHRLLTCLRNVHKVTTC
Pf apPOL block: Pf-apPOL DNA polymerase inhibition | actives 0.25% (n = 210,000) | AID 1794808 | inhibition, % at 10 µM | Recombinant Pf-apPOL, molecular beacon fluorescence, 1.5 h
* marks the source's active call; other numbers are inactive results. No stated cut-off is given here; in the data, active means inhibition above about 50%; inactive means the rest.

How did O=C(NCCC1=CCCCC1)C(=O)Nc1cccc(Cl)c1 do in these assays?
mHTT CaM bind: -17.9; Pf apPOL block: 0.2

What do the screens show for `O=C(Cc1ccccc1)N1CCc2c(nc3cc[nH]n3c2=O)C1`?
mHTT CaM bind: -7.2; Pf apPOL block: -0.6

What do the screens show for `CCc1noc(C2CCCCN2Cc2nc(Cc3ccccc3)no2)n1` (stereo not drawn)?
mHTT CaM bind: -6.8; Pf apPOL block: -9.3

What do the screens show for `Nc1ccc(O)c(-c2nc3ccccc3s2)c1`?
mHTT CaM bind: 49.9; Pf apPOL block: 3.4

Results for COc1ccc(C(O)=C2C(=O)C(=O)N(c3nnc(C)s3)C2c2ccc(Cl)c(Cl)c2)cc1 (stereo not drawn) ?
mHTT CaM bind: 99.5*; Pf apPOL block: 1.2

How did COc1cccc(CN2Cc3cccc4c3[C@H](C=CC4)CC2=O)c1 do in these assays?
mHTT CaM bind: 100.2*; Pf apPOL block: 0.0

How did CN(C)c1ccc(C(O)c2nc3ccccc3n2Cc2ccccc2)cc1 (stereo not drawn) do in these assays?
mHTT CaM bind: 50.3*; Pf apPOL block: -7.2

What do the screens show for `Cc1ccc(C(=O)N2CCc3sc(C(=O)N4CCN(C(C)C)CC4)cc3C2)cc1`?
mHTT CaM bind: -2.4; Pf apPOL block: -1.6

Results for COCCN1CCC(N2CCCN(C(=O)c3cc(F)ccc3Cl)CC2)C1=O (stereo not drawn) ?
mHTT CaM bind: 1.4; Pf apPOL block: 3.2

What do the screens show for `CNC(=O)N1CCCC(c2cccc(C(=O)NCc3ccc(F)c(Cl)c3)c2)C1` (stereo not drawn)?
mHTT CaM bind: 46.8; Pf apPOL block: -5.6

How did Cn1nc(-c2ccccc2)cc1C(=O)N1CCN(C(=O)C2CC2c2cccs2)CC1 (stereo not drawn) do in these assays?
mHTT CaM bind: 8.5; Pf apPOL block: -6.9

How did O=C(Nc1ccc(Cl)cc1Cl)c1ccc(Cl)cc1 do in these assays?
mHTT CaM bind: 15.2; Pf apPOL block: -0.1

Results for O=C1OC(c2ccc(Cl)cc2)=N/C1=C\c1cccs1 ?
mHTT CaM bind: 2.0; Pf apPOL block: -0.1

What do the screens show for `O=C1c2cccnc2C(=O)N1c1ccc(Cc2ccc(N3C(=O)c4cccnc4C3=O)cc2)cc1`?
mHTT CaM bind: 80.0*; Pf apPOL block: 7.6

Results for O=C(Nc1ccccc1F)C(NS(=O)(=O)c1cccs1)c1ccccc1 (stereo not drawn) ?
mHTT CaM bind: 3.0; Pf apPOL block: -4.9

Results for COc1ccc(-n2cnc(N)c2C(=O)c2ccccc2)cc1 ?
mHTT CaM bind: 1.2; Pf apPOL block: -6.1

Results for CCCCC(=O)NC(c1ccccc1Cl)c1ccc2cccnc2c1O (stereo not drawn) ?
mHTT CaM bind: 99.0*; Pf apPOL block: -0.7

How did O=[N+]([O-])c1ccc(-c2csc(Nc3ccc4c(c3)OCO4)n2)cc1 do in these assays?
mHTT CaM bind: 55.1*; Pf apPOL block: 1.0

How did COc1cc(OC)c(OC)cc1/C=C1\NC(=O)N(Cc2ccc(Cl)cc2)C1=O do in these assays?
mHTT CaM bind: -1.0; Pf apPOL block: -9.3

How did CCC(C)NC(=O)c1c[nH]c2ccc(S(=O)(=O)N(C)c3cc(Cl)ccc3OC)cc2c1=O (stereo not drawn) do in these assays?
mHTT CaM bind: 22.0; Pf apPOL block: -8.2

Results for O=C(Nc1cccnc1Cl)c1nsc(Cl)c1Cl ?
mHTT CaM bind: -9.0; Pf apPOL block: 2.0

What do the screens show for `O=C1N=C(N2CCOCC2)S/C1=C\C1=Cc2ccccc2OC1`?
mHTT CaM bind: 45.2

What do the screens show for `Cc1cc(C)nc(Nc2nc(C(=O)NCCn3nc(-c4ccco4)ccc3=O)cs2)n1`?
mHTT CaM bind: 62.4*; Pf apPOL block: 34.9

How did CSc1nnc(-c2nn(C)c3c2CN(C(=O)c2ccc(C#N)cc2)CC3)n1C do in these assays?
mHTT CaM bind: -2.5; Pf apPOL block: -4.4

What do the screens show for `Cc1ccc(C2C(CN3CCOCC3)=C(c3ccccc3)Oc3ccccc32)cc1` (stereo not drawn)?
mHTT CaM bind: 25.0; Pf apPOL block: 0.5

How did COc1ccc(C2N(Cc3ccccc3)CCN2Cc2ccccc2)cc1O do in these assays?
mHTT CaM bind: 2.0; Pf apPOL block: 1.4

What do the screens show for `CC1=CC(=O)C(Br)=CC1=NS(=O)(=O)c1ccc(C)cc1`?
mHTT CaM bind: 64.0*; Pf apPOL block: -8.7

What do the screens show for `CCc1ccc(-n2[nH]c(=O)c(C=c3c(C)c(C#N)c4nc5ccccc5n4c3=O)c2O)cc1`?
mHTT CaM bind: 57.0*; Pf apPOL block: 5.6

Results for CCOc1ccc(CNC(=O)C2CCn3c(nc4ccccc43)C2)cc1 (stereo not drawn) ?
mHTT CaM bind: 11.5; Pf apPOL block: 3.1

Results for O=C(NCCc1ccccc1)N1CCCC1c1nc(-c2cccc(Cl)c2)no1 (stereo not drawn) ?
mHTT CaM bind: 60.6*; Pf apPOL block: -3.2

Results for COCC(C)NC(=O)C(=O)Nc1cccc(C(F)(F)F)c1 (stereo not drawn) ?
mHTT CaM bind: -18.2; Pf apPOL block: 1.1
